The results in this text go back to PubChem BioAssay.

Assay [1] relates to XIP peptide (Xip251-270) binding. Kind of assay: XIP fragment 251-270 binding compounds – biochemical, small-molecule microarray, fluorescence 635/667 nm, 0.1 µg/mL protein, primary screen (AID 1182). To be noted: fluorescent protein binding, 635 nm, higher = more signal, called active from +8 up or from −8 down.
A further assay concerns XIP peptide (Xip251-270). Description: compounds binding XIP fragment 251-270 – biochemical, small-molecule microarray, fluorescence 635/667 nm, 0.5 µg/mL protein, primary screen (AID 1183). To be noted: fluorescence 635 nm, higher = more signal.
Assay [2] in a line: blood-stage malaria parasite viability loss – strain 3D7, DAPI fluorescence, 100 nL, primary screen (AID 1184).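 Note: parasites grown inside human red blood cells in medium with human serum.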 The settings on record: P. falciparum 3D7 growth, 3 d, higher = more signal.
In assay [3] the target is Homeobox protein Hox-A13 (Mus musculus) (UniProt Q62424). Kind of assay: disruptors of Hoxa13 oligonucleotide interaction – biochemical, fluorescence polarization, labeled oligonucleotide, primary screen (AID 1185). To be noted: Hoxa13:DNA binding, 15 min, higher = more signal, called active from +8 up or from −8 down.
Chain of Homeobox protein Hox-A13 (Mus musculus) (Q62424 whole entry, looked up): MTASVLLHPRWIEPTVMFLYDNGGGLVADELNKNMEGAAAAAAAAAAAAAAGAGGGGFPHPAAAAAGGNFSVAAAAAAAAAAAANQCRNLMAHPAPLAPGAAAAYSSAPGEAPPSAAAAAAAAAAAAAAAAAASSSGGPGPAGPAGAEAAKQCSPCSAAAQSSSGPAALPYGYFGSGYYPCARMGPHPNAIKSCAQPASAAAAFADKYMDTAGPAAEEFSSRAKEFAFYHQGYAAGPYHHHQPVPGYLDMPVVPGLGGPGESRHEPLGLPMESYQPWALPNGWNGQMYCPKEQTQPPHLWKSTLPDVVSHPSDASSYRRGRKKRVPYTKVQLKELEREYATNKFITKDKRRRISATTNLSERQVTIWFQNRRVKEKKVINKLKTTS
Assay [4] can be described thus: blockers of DNA damage checkpoint Chk1 activation – imaging, HeLa, hydroxyurea, phospho-Chk1 antibody, percent positive cells, primary screen (AID 1186). The settings on record: hydroxyurea-induced phospho-Chk1 immunofluorescence imaging, higher = more signal.
Assay [5] is described as follows: blockers of DNA damage checkpoint Chk1 activation – imaging, HeLa, hydroxyurea, phospho-Chk1 nuclear intensity, primary screen (AID 1187). To be noted: hydroxyurea-induced phospho-Chk1 immunofluorescence imaging, higher = more signal.

Calls of active or inactive are those of the source. Unless noted, the rule behind the calls is not given here.

As to `CCOC(=O)C[C@H]1[C@H](OC(=O)c2cc3ccccc3oc2=O)[C@@H](NC(=O)c2ccc(-c3ccccc3)cc2)c2cc(OCCCO)ccc2N1C(=O)c1ccccc1`, the composite z-score is 0.411 (inactive) in assay [1] and 0.701 in the assay on XIP peptide (Xip251-270). In addition, the z-score was -1.95 in assay [2], 0.455 (inactive) in assay [3], 0.443 (inactive) in assay [4] and 0.769 (inactive) in assay [5].
With `CCOC(=O)C[C@H]1[C@H](OC(=O)Cc2ccc3c(c2)OCO3)[C@@H](NC(=O)Cc2ccc(OC)cc2)c2cc(OCCCO)ccc2N1C(=O)c1ccc2ccccc2n1`, the composite z-score is -0.16 (inactive) in assay [1] and 0.0481 in the assay with XIP peptide (Xip251-270). The z-score in assay [2] was -0.919; in assay [3], -3.37 (inactive); in assay [4] it was -0.996 (inactive); in assay [5], -0.347 (inactive).
For `CCOC(=O)C1=C[C@@H](c2ccccc2)N(S(=O)(=O)c2ccc(C)cc2)[C@H]1c1ccccc1Cl`, the composite z-score in assay [1] is 0.566 (inactive); with XIP peptide (Xip251-270) it was 0.307. Also, the z-score in assay [2] was -2.02; in assay [3], 0.552 (inactive); in assay [4] it was -0.339 (inactive); in assay [5], -0.865 (inactive).
On to `COC(=O)[C@@]1(Cc2ccccc2)[C@@H]2C(=CC(=O)[C@H]2CC(=O)C(=O)N(C)C)CN1C(=O)c1ccccc1`, for which the results for the composite z-score (in assay [1]; in the assay with XIP peptide (Xip251-270)) were 0.0477 (inactive) and 0.345, respectively. In addition, the z-score in assay [2] is -0.99; in assay [3], -3.77 (inactive); in assay [4], 0.0041 (inactive); in assay [5] it was 0.253 (inactive).
In the case of `Cc1cc(C)c(C(O)C2C=CC3C(=O)N(c4ccccc4)C(=O)C3N2Nc2ccc(C(C)C)cc2)c(C)c1` (configuration not stated), the composite z-score was 1.21 (inactive) in assay [1] and 0.736 in the assay with XIP peptide (Xip251-270). Besides, the z-score is -0.701 in assay [2], -3.21 (inactive) in assay [3], 0.609 (inactive) in assay [4] and 0.335 (inactive) in assay [5].
As to `COc1ccc(CCNC(=O)[C@@H]2c3ccccc3C(=O)N(Cc3cc(C(F)(F)F)cc(C(F)(F)F)c3)[C@H]2c2ccc(CO)cc2)cc1`, the composite z-score in assay [1] was 0.381 (inactive); with XIP peptide (Xip251-270), 0.649. Also, the z-score was -1.17 in assay [2], -2.92 (inactive) in assay [3], -0.198 (inactive) in assay [4] and 0.173 (inactive) in assay [5].
Consider `CCOC(=O)C[C@H]1[C@H](OC(=O)c2ccc(C(=O)c3ccccc3)cc2)[C@@H](NC(=O)Cc2ccc(OC)cc2)c2cc(OCCCO)ccc2N1C(=O)c1ccccc1`, for which the results for the composite z-score (in assay [1]; in the assay with XIP peptide (Xip251-270)) were 0.922 (inactive) and -0.281, respectively. Also, the z-score in assay [2] is -0.133; in assay [3], -1.88 (inactive); in assay [4] it was 0.72 (inactive); in assay [5] it was 0.343 (inactive).
On to `C[N+](C)(C)CCCCCCNC(=O)[C@H]1C[C@H]2C(=O)N[C@@H](Cc3ccccc3)C(=O)N2[C@H]1c1ccc(O)cc1`, for which the composite z-score in assay [1] is 0.901 (inactive); in the assay on XIP peptide (Xip251-270) it was 0.5. Moreover, the z-score was 0.0933 in assay [2], -3.23 (inactive) in assay [3], 0.141 (inactive) in assay [4] and 0.14 (inactive) in assay [5].
For the compound `C=CCOC(=O)[C@H]1[C@@H]2C(=O)O[C@@H](c3ccccc3)[C@@H](c3ccccc3)N2[C@@H](c2ccc(OCCOC(=O)[C@@H]3C[C@@H]4C(=O)N5CCC[C@H]5C(=O)N4[C@@H]3c3ccc(O)cc3)cc2)[C@]12C(=O)Nc1ccc(I)cc12`, the results for the composite z-score (in assay [1]; in the assay with XIP peptide (Xip251-270)) were 0.773 (inactive) and 0.787, respectively. Also, the z-score in assay [2] was -1.64; in assay [3], 2.54 (inactive); in assay [4], 0.651 (inactive); in assay [5], 0.571 (inactive).
Take `C=C(CCCC)/C(=C/C[C@@H](OC(=O)c1ccncc1)c1ccccc1OCCO)c1cnc2ccccc2c1`: the composite z-score was 0.0648 (inactive) in assay [1] and 0.647 in the assay on XIP peptide (Xip251-270). Moreover, the z-score is -3.02 in assay [2], -3.49 (inactive) in assay [3], 0.294 (inactive) in assay [4] and -0.0646 (inactive) in assay [5].
Take `C=CCNC(=O)[C@H]1[C@@H]2C(=O)O[C@@H](c3ccccc3)[C@@H](c3ccccc3)N2[C@@H](c2ccc(O)cc2)[C@]12C(=O)Nc1ccc(C#CC3(O)CCCCCC3)cc12`: the composite z-score was 0.692 (inactive) in assay [1] and 0.466 in the assay on XIP peptide (Xip251-270). For the same compound, the z-score in assay [2] is -0.372; in assay [3] it was -3.96 (inactive); in assay [4], -0.165 (inactive); in assay [5], -0.244 (inactive).
In the case of `COCCOC(=O)N1C(=O)[C@@]2(c3cc(C#CC4=CCCCC4)ccc31)[C@H](c1ccc(O)cc1)N1[C@H](c3ccccc3)[C@H](c3ccccc3)OC(=O)[C@H]1[C@@H]2C(=O)N1CCN(c2ncccn2)CC1`, the figures for the composite z-score (in assay [1]; in the assay on XIP peptide (Xip251-270)) were -0.0719 (inactive) and 0.306, respectively. Besides, the z-score in assay [2] is 0.145; in assay [3], -0.674 (inactive); in assay [4], -0.231 (inactive); in assay [5], -0.758 (inactive).
Regarding `COCCOC(=O)N1C(=O)[C@@]2(c3cc(C#Cc4ccc(OC)cc4)ccc31)[C@H](c1ccc(O)cc1)N1[C@H](c3ccccc3)[C@H](c3ccccc3)OC(=O)[C@H]1[C@@H]2C(=O)N1CCCCCCC1`, the composite z-score in assay [1] was 0.711 (inactive); with XIP peptide (Xip251-270), 0.436. For the same compound, the z-score was -1.55 in assay [2], 1.36 (inactive) in assay [3], -0.0871 (inactive) in assay [4] and -0.171 (inactive) in assay [5].
Turning to `COCCOC(=O)N1C(=O)[C@@]2(c3cc(C#Cc4ccc(OC)cc4)ccc31)[C@H](C(=O)Nc1nc3ccccc3s1)[C@H]1C(=O)O[C@H](c3ccccc3)[C@H](c3ccccc3)N1[C@@H]2c1ccc(O)cc1`, the composite z-score in assay [1] is -0.363 (inactive); in the assay on XIP peptide (Xip251-270), 0.748. Moreover, the z-score was -1.89 in assay [2], -0.829 (inactive) in assay [3], -0.519 (inactive) in assay [4] and -0.999 (inactive) in assay [5].
`COc1ccc(CCN2C(=O)[C@@]3(Cc4ccccc42)c2ccccc2C(=O)N(Cc2ccccc2OC)[C@H]3c2ccc(CO)cc2)cc1`: the composite z-score was -0.22 (inactive) in assay [1] and 0.425 in the assay on XIP peptide (Xip251-270). Further, the z-score in assay [2] is -1.39; in assay [3], -0.208 (inactive); in assay [4], -0.154 (inactive); in assay [5], 0.0689 (inactive).
Turning to `CCOC(=O)C1=CC[C@@H](c2cccc(Cl)c2)N(S(=O)(=O)c2ccc(C)cc2)C1`, the composite z-score in assay [1] is 1.46 (inactive); in the assay on XIP peptide (Xip251-270), 0.662. Besides, the z-score is -0.639 in assay [2], -1.21 (inactive) in assay [3], -0.566 (inactive) in assay [4] and -0.272 (inactive) in assay [5].
Take `O=C1O[C@H](c2ccccc2)[C@H](c2ccccc2)N2[C@H]1[C@@H](C(=O)Nc1nc3ccccc3s1)[C@]1(C(=O)Nc3ccccc31)[C@H]2c1ccc(OCCO)cc1`: the values for the composite z-score (in assay [1]; in the assay on XIP peptide (Xip251-270)) were -0.434 (inactive) and 0.652, respectively. Besides, the z-score in assay [2] is -1.33; in assay [3] it was 1.24 (inactive); in assay [4], 0.0458 (inactive); in assay [5] it was -0.0249 (inactive).
